{
  "source": "PubChem BioAssay AID652015",
  "about": "(National Center for Advancing Translational Sciences (NCATS), 2013)",
  "target": "Coelenterazine h 2-monooxygenase (Renilla reniformis) (UniProt P27652)",
  "sequence (P27652 whole entry, looked up)": "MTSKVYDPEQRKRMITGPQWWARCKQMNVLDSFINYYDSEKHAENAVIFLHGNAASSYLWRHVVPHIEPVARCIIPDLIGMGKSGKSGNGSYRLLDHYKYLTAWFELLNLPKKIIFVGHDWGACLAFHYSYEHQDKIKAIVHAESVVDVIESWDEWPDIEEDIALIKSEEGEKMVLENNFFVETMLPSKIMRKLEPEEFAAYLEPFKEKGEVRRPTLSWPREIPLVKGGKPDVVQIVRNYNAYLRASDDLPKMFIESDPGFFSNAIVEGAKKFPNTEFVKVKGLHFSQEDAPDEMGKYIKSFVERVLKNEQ",
  "assay": "qHTS Assay for Inhibitors of Sea Pansy Luciferase from the GSK Published Protein Kinase Inhibitor Set",
  "settings": "purified Renilla luciferase, luminescence; series mostly up to 57.5 µM",
  "from_the_text": "FLuc (firefly luciferase) is the prototypical bioluminescent reporter gene from Photinus pyralis.[1] The enzyme catalyzes the oxidation luciferin via luciferin-AMP to produce light. FLuc is used in cell-based reporter gene-based assays for screening small molecule chemical libraries. However, small molecule luciferase inhibitors present in most large chemical libraries are often enriched in the output of high throughput screens using this reporter sometimes complicating interpretation and candidate selection.\nRLuc is a bioluminescent reporter gene luciferase from Renilla reniformis, also known as the sea pansy. RLuc uses the luciferin substrate coelenterazine. […]\nThree microliters containing renilla luciferase substrate in buffer (final concentrations: 50mM Tris acetate, pH 7.5, 100uM NaCl, 0.01% Tween-20, 0.05% BSA, 5uM coelenterazine h) are dispensed into each well of a Greiner white, solid-bottom 1536-well format plate using a flying reagent dispenser (FRD). These assay plates were then treated with 23nL of compound or DMSO using a Kalypsys pin tool, which allows for delivery of a 7-point interplate titration of each compound to the assay plate (quantitative HTS), with final compound concentrations ranging from approximately 60uM to 300pM. […] Luciferase activity was then measured using an Envision plate reader (PerkinElmer), with an average incubation time of 2 min.",
  "note": "Results filed as inconclusive are left out. Active and inactive are the calls of the source. Calls come from the whole dose curve; as a rule, active = well fitted inhibition curve with a large enough effect; inconclusive = small, poorly fitted or top-dose-only effect; inactive = no such curve, though single readings can be large or run the other way.",
  "data": [
    {"smiles": "CNC(=O)Oc1cc(C)c(C=Cc2cncc(C(=O)NC)c2)c(C)c1", "values": [
      {"measurement": "outcome", "result": "inactive"}
    ]}
  ]
}
